Screening results: PubChem, National Center for Advancing Translational Sciences (NCATS)
Shown is part of a subset that was picked to be rich in hits.
DT40 TDP1 CPT: DT40-hTDP1 cell growth loss with CPT. Potency, µM (doses to about 46.2 µM), for the others: at the top dose activity change, negative = growth inhibition, most hits filed as inhibitors. chicken DT40 Tdp1-/-;hTDP1 cells + 20 nM CPT, ATP luminescence, 48 h. 420,000 tested, 12% active; also: potency is read from the fitted curve at half-maximal effect; nearly all actives have a fitted effect of over 55% in size
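Cell growth measured by CellTiter-Glo luminescence after a minimum 48 h, 37 C compound exposure with 20 nM CPT in Tdp1-knockout DT40 cells stably expressing hTDP1, seeded 400/well; qHTS titration format.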
HT1080 IDH1KD tx: toxicity to HT-1080 IDH1 knockdown cells (counter line). 360,000 tested, 2% active. Potency, µM (top dose mostly 46.1 µM), for inactives: at the highest dose activity, negative = toxicity, actives largely listed as cytotoxic. HT-1080 IDH1 knockdown viability, ATP luminescence, 48 h;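 also: potency is read from the fitted curve at half-maximal effect; 0% = DMSO wells and -100% = cell-free medium wells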
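Luminescent ATP read-out (CellTiter-Glo, 10 min at room temperature) after 48 h compound exposure at 37 °C gave viability of IDH1-knockdown HT-1080 cells. Activity was normalised to DMSO and cell-free wells, then fitted as concentration-response curves.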
DT40 TDP1 no CPT: qHTS for Inhibitors of human tyrosyl-DNA phosphodiesterase 1 (TDP1): qHTS in cells in absence of CPT. DT40 Tdp1-/- hTDP1 cells, no CPT, ATP luminescence, 48 h. 420,000 tested, 15% active. Potency, µM (top dose mostly 46.2 µM), for inactives: top-dose activity change, negative = growth inhibition, actives largely listed as inhibitors. AID 686978, 2013; also: potency is read from the fitted curve at half-maximal effect; nearly all actives have a fitted effect of over 55% in size
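Chicken DT40 Tdp1-/- cells complemented with human TDP1, screened without camptothecin (DMSO vehicle only), 400 cells/well. Compounds pin-transferred, cells incubated at 37 °C for at least 48 hr. Growth read as ATP-dependent luminescence (CellTiter-Glo, 30 min at RT).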
12-LOX inh: inhibitors of human 12S-lipoxygenase ALOX12. purified 12hLO, xylenol orange hydroperoxide absorbance. Potency, µM (doses to about 108 µM), inactives show at the top dose activity change, negative = inhibition, actives largely listed as inhibitors. 580,000 tested, 1.1% active; also: potency is read from the fitted curve at half-maximal effect
Target sequence (P18054 whole entry, looked up): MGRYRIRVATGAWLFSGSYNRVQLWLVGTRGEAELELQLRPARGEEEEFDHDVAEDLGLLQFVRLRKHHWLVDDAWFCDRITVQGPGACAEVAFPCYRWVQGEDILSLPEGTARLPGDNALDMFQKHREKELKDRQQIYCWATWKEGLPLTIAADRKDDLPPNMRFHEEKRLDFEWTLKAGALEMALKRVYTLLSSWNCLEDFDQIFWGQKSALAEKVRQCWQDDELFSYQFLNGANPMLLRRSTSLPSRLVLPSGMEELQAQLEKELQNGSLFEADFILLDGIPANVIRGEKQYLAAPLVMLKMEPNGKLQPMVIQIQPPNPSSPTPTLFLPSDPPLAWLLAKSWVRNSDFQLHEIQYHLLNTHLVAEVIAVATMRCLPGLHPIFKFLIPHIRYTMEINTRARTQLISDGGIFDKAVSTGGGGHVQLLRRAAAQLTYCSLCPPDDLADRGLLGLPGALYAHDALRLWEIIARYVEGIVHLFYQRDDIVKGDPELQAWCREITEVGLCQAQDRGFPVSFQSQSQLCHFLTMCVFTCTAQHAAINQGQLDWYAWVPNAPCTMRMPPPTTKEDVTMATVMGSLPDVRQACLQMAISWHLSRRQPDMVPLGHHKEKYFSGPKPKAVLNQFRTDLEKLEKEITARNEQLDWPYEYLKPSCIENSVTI
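Hydroperoxide product was detected by ferrous iron/xylenol orange as the 573 to 405 nm absorbance ratio. Arachidonic acid at 40 uM (final) was turned over for 30 min at room temperature by 150 nM human 12hLO, pH 7.0 Hepes buffer, after 15 min compound preincubation.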
HT1080NT lethal: kills 2HG-producing HT-1080-NT fibrosarcoma cells | AID 686970 | Potency, µM (doses to about 46.1 µM), without a hit: at the top dose activity, negative = less viability, usual class: cytotoxic | HT-1080-NT fibrosarcoma viability, CellTiter-Glo ATP luminescence, 48 h | 360,000 tested, 1.6% active;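 also: NT is the 2HG producing partner of a matched IDH1 knockdown line; potency is read from the fitted curve at half-maximal effect; 0% = DMSO-treated cells and -100% = media-only wells without cells; nearly all actives have a fitted effect of over 55% in size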
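Viability of the 2HG-overproducing fibrosarcoma line after 48 hours of compound exposure at 37 degrees C was determined by luminescence with CellTiter-Glo, and concentration-effect curves were then fitted and categorized.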
IL-1B inflam inh: inhibitors of inflammasome signaling (IL-1 beta secretion). THP-1 LPS/ATP IL-1B secretion, AlphaLISA, 16 h; stronger effect = lower value. activity change, % at 57.5 µM. 360,000 tested, 4.7% active; in the data active = activity change below about -50%; inconclusive = mostly about -30% to -49%
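Secreted IL-1B measured by AlphaLISA bead assay after 16 h compound exposure of THP-1 cells; compounds (final up to 57.5 uM) added 1 h before LPS (250 ng/mL) and ATP (1.25 mM) stimulation; lower signal means less secretion.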
* = called active by the depositor; ? = inconclusive; / = no result shown; ! = not confirmed by another sample; [ ] = another dose, or the depositor's remark. Unless noted, calls follow the shape of the dose curve; as a rule, active = well fitted curve in the direction sought with a large enough effect; inconclusive = small, poorly fitted or top-dose-only effect, or another doubt; inactive = no such curve, though single readings can be large; an effect the other way counts as inactive or inconclusive. Unless noted, % is scaled to controls: 0 for no effect and ±100 for the full control effect.

SMILES | DT40 TDP1 CPT | HT1080 IDH1KD tx | DT40 TDP1 no CPT | 12-LOX inh | HT1080NT lethal | IL-1B inflam inh
CC1(C)CC(=O)C(/C=N/n2c(C(F)(F)F)nc3ccccc3c2=O)=C(O)C1 | 16µM* | ? | ? | 3%[57.4 µM] | 8% | 26
N#Cc1ccc(OCC(=O)NNC(=O)C2CC(=O)Nc3cc(F)ccc32)cc1 (stereo not drawn) | / | / | / | 64% | / | /
CCN(CC)c1cc(C)c2cc(NC(=O)c3ccc(F)cc3Cl)ccc2n1 | ? | / | ? | -17% | / | /
Cc1ccc(NS(=O)(=O)c2cccc(C(=O)Nc3ccc4oc(C)nc4c3)c2)cc1 | / | / | / | 0% | / | /
CCN1CCN(c2ccc(Cl)cc2NC(=O)c2ccco2)CC1 | ? | -9% | ? | 4% | -20% | -62*
COC(=O)[C@@H]1Cc2c([nH]c3ccccc23)[C@H]2C[C@@H](NCCCn3ccnc3)C[C@@H](c3cccc(Cl)c3)N21 | / | / | / | 154% | / | /
CCC1=NN(C(=O)c2ccccc2O)C(O)(c2ccccc2)C1 (stereo not drawn) | 13µM* | ? | 12µM* | -28% | ? | 107
Cc1ccc(/C=N/Nc2nc3ccccc3s2)o1 | ? | -10% | ? | ? | -8% | ?
CCC(C(=O)NCCc1cc(OC)ccc1OC)n1nc(C)c2c(C)n(-c3ccccc3)nc2c1=O (stereo not drawn) | 18µM* | / | ? | 2% | / | /
COc1ccc(CNS(=O)(=O)CCNCc2ccccc2OC)cc1 | -16% | 1% | -25% | 2% | 0% | 6
O=C(NCC1CCCO1)c1cccc(C(=O)NCC2CCCO2)c1 (stereo not drawn) | -1% | 3% | ? | 0% | 4% | 6
CCc1noc(-c2cn(C3CCN(C(=O)c4ccc(Cl)s4)CC3)nn2)n1 | / | / | / | 24% | / | /
COc1cc2ncnc(NCc3ccc(F)cc3)c2cc1OC | -23% | -9% | ? | 23% | -2% | 0
COc1ccccc1CC(=O)N1CCC2(CC1)NC(=O)N(c1cccc(F)c1)N2 | / | / | / | 1.8µM* | / | /
COc1ccc(CCC(=O)N2CCN(c3nnc4ccc(Cl)cn34)CC2)cc1 | / | / | / | 68% | / | /
CCCCNC(=O)CC(c1cccc([N+](=O)[O-])c1)c1c[nH]c2ccccc12 (stereo not drawn) | / | / | / | -6% | / | /
CC(C)CN(CC(C)C)CC(O)Cn1cc(/C=C/C(=O)c2ccccc2)c2ccccc21 (stereo not drawn) | 4.1µM* | / | 4.6µM* | ? | / | /
OC1(c2cccc(C(F)(F)F)c2)CCN(Cc2nnnn2Cc2ccccc2)CC1 | ? | -25% | ? | -4% | -10% | -70*
Cc1ccccc1-c1cnc2[nH]cc(CC(=O)Nc3cccnc3)c2c1 | / | / | / | -16%[176 µM] | / | /
CC(C)NC(=O)C1C(c2ccccc2)=Nc2ccccc2N1C(=O)c1cc(Cl)cc(Cl)c1 (stereo not drawn) | 23µM* | 16µM* | ? | -14% | 16µM* | 1
CCCCN(CCCNC(=O)c1cc(Nc2ccc(OC)cc2)nc2ccccc12)Cc1ccccc1 | 21µM* | / | 16µM* | -23% | / | /
COc1ccc(NS(=O)(=O)c2ccc3c(c2)[C@H]2C=CC[C@H]2[C@@H](c2ccc(C(=O)O)cc2)N3)cc1 | ? | 0% | ? | 28µM*! | 0% | 3
CCNC(=S)Nc1ccc2c(c1)c(=O)n(C)n2-c1cc(C)cc(C)c1 | ? | -10% | ? | ? | 1% | -23
CC(C)(C)OC(=O)N1CCC(c2c(C(=O)NCc3ccccc3)cnn2-c2ccc(F)cc2)CC1 | 23µM* | / | 18µM* | -11% | / | /
COc1ccc(CCNC(=O)c2cc(-c3ccc(Cl)cc3)on2)cc1OC | -2% | / | 0% | -21% | / | /
